Screening data as filed in PubChem.
Hits are enriched below; roughly 0.77% of the tested compounds scored in any of these assays.
Mtb betalactam – beta-lactam sensitization of Mtb H37Rv. M. tuberculosis H37Rv growth with meropenem, percent inhibition. 0.27% of 330,000 active. inhibition, % at 25 µM;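 further: growth measured after seven days incubation then overnight dye step; 0% = bacteria only wells and 100% = bacteria with antibiotic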
Mtb UGM inh – Mtb UDP-galactopyranose mutase inhibition; 0.06% of 320,000 active; P9WIQ1; inhibition, % at 10 µM; purified UGM, fluorescence polarization probe displacement; AID 504406; in the data active means inhibition above about 10%, passing the limit was not always enough; inconclusive means no clear call, values can overlap the other calls
Target sequence (P9WIQ1 whole entry, looked up): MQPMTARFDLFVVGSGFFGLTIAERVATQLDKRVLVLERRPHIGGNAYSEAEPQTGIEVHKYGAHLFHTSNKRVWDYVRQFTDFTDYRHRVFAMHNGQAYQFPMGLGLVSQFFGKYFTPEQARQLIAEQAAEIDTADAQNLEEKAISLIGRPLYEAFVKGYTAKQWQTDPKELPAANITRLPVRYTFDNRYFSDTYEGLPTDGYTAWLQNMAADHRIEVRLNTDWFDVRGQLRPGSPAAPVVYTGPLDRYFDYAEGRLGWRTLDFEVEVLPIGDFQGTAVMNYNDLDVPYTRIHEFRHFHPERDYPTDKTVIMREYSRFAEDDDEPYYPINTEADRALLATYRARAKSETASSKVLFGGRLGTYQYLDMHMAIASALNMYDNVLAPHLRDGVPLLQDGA
Rv3671c protease – inhibitors of M. tuberculosis serine protease Rv3671c. P9WHR9. inhibition, % at 5.96 µM. 0.048% of 320,000 active. AID 2606; in the data active means inhibition above about 38%;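 further: extracellular domain of Rv3671c used as enzyme; 0% = enzyme with DMSO and 100% = no enzyme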
RecA splice inh – blocks M. tuberculosis RecA intein splicing. P9WHJ3. cell-free RecA intein splicing, fluorescence. inhibition, % (test concentration not listed). 0.75% of 290,000 active. AID 2221; in the data active means inhibition above about 30%; inconclusive means no clear call, values can overlap the other calls;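 further: 0% = vehicle wells and 100% = reference inhibitor control wells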
Mtb hypoxia rep – reduces hypoxia-regulated biosensor signal in M. tuberculosis; M. tuberculosis hypoxia-regulated fluorescent reporter, fluorescence; fluorescence inhibition, % (test concentration not listed); 0.1% of 300,000 active; AID 1159583; in the data active means fluorescence inhibition mostly above about 23%, no sharp cut-off; inactive means mostly below about 17%
GFP chromo cs – counter-screen GFP chromophore formation inhibition. shares compounds with RecA splice inh. cell-free GFP chromophore formation, fluorescence. EC50, µM. 83% of 2,100 active
* = called active by the depositor; ? = inconclusive; . = no result shown. Unless noted, how the calls were made is not given here.

SMILES	Mtb betalactam	Mtb UGM inh	Rv3671c protease	RecA splice inh	Mtb hypoxia rep	GFP chromo cs
CCN(CC)C(=O)CSc1nnc2nnc3cc(C)ccc3n12	78.4	0.4	5.7	-2.4	.	.
COC(=O)C1=C(c2ccc3ccccc3c2)CC2CCC1N2C(=O)NCCCOC(C)C (configuration not stated)	.	.	.	.	2.3	.
Cc1ccccc1-c1cc2c(nn1)-c1ccccc1C2=O	97.0	-2.2	-100.1	75.0*	-0.4	13.1*
COc1ccc(C(N)=NOC(=O)C=Cc2ccccc2)cc1	.	.	.	.	-1.4	.
O=C1C(Cl)=C(Nc2ccc(O)cc2)C(=O)c2ccccc21	8.5	1.4	-11.0	94.5*	22.4	2.5*
C=C(C)C(=O)Nc1cccc(C2=NOC3(C2)CC(C(N)=O)N(C(=O)C=CC=CC)C3)c1 (configuration not stated)	.	.	.	.	4.7	.
N#Cc1ccc(-n2c(-c3ccccc3)nnc2-c2ccccc2)cc1C#N	4.8	-1.9	-5.2	49.7*	4.4	17.4*
Cn1c(/N=C/c2c(O)ccc3ccccc23)nc2ccccc21	?	1.2	-16.9	72.8*	.	9.09*
COc1cc(C(c2c(C)[nH][nH]c2=O)c2c(C)[nH][nH]c2=O)ccc1OCc1ccc([N+](=O)[O-])cc1	0.0	-0.6	1.1	95.4*	12.4	0.349*
CC1CN(C(C)CO)C(=O)c2cccc(NC(=O)Nc3ccc(C(F)(F)F)cc3)c2OC1CN(C)S(=O)(=O)c1cn(C)cn1 (configuration not stated)	.	.	.	.	9.6	.
Cc1ccc(-c2nc(CN3CCCC(C(=O)N4CCOCC4)C3)c(C)o2)cc1 (configuration not stated)	-0.8	-0.3	1.0	43.7*	3.2	>38
NC(=O)C1(NC(=O)C2CC3(CC(c4cccc(NC(=O)C5CCC(=O)N5)c4)=NO3)CN2C(=O)c2cnccn2)CC1 (configuration not stated)	.	.	.	.	8.0	.
O=C1C(Cl)=C(N2CCCCCC2)C(=O)N1c1ccccc1Cl	?	-0.6	-1.5	27.0	1.2	.
CN1C(=O)SC(=Cc2ccccc2OCc2ccc(C(=O)O)cc2)C1=O	.	.	.	.	3.4	.
Cc1ccc(C(=O)Oc2cccc(NC(=O)c3ccccc3)c2)cc1C	99.2	0.5	-101.7	15.0	-4.4	.
Cc1ccc(Nc2cc(C)nn2-c2nc(C)cc(C)n2)cc1	96.7	2.1	1.4	4.2	.	.
O=C(Nc1ccccc1)C1=CC(c2ccc(Br)cc2)CC(OCc2ccc(CO)cc2)O1 (configuration not stated)	.	.	.	.	0.0	.
CC1CN(C(C)CO)C(=O)c2cccc(NC(=O)C3CC3)c2OC1CN(C)Cc1ccc(Cl)c(Cl)c1 (configuration not stated)	.	.	.	.	2.5	.
COc1ccccc1N1C(=O)Cc2ccccc2C1=O	-3.4	0.6	-13.7	31.1*	-1.6	11.3*
O=C1NCC(c2ccccc2)N(CCc2cccc3ccccc23)C1=O (configuration not stated)	.	.	.	.	-5.3	.
Cc1[nH]nc2c1C(c1ccco1)C(C#N)=C(N)O2 (configuration not stated)	0.3	0.0	5.9	57.8*	6.3	26.4*
CC(CCc1ccccc1)NC(=O)COC(=O)c1cc(NS(=O)(=O)c2ccc(Cl)c([N+](=O)[O-])c2)ccc1O (configuration not stated)	-2.6	-0.6	-59.0	37.5*	-7.2	>38
COc1ccc(Nc2ccc3c(c2)=NC2(CCCCC2)[N+]=3[O-])cc1	97.6	-0.6	-4.6	79.2*	16.5	10.1*
O=C(Nc1ccccc1Cl)c1c(F)c(F)c(F)c(F)c1F	99.5	-1.2	6.5	2.7	8.6	.
CCOC(=O)c1nn(-c2ccc(C)c(C)c2)c(=O)c2c(N)scc12	3.0	1.6	-19.4	.	8.8	.
SMILES	Mtb betalactam	Mtb UGM inh	Rv3671c protease	RecA splice inh	Mtb hypoxia rep	GFP chromo cs
N#C[C@H]1[C@H](c2ccccc2)[C@](C#N)(C(=O)c2ccccc2)[C@@H]2C=Cc3ccccc3N21	.	.	.	53.1*	.	23.1*
Cc1ccc(NC2=C(Cl)C(=O)c3ccccc3C2=O)cc1	10.4	-0.5	-0.8	3.8	11.8	.
O=C1c2ccccc2C(=O)c2[nH]cnc21	35.9	-5.9	.	23.8	.	.
O=c1[nH]cc(O)c(=O)[nH]1	-10.7	1.6	4.8	89.0*	.	15.2*
COc1cc(/C=C2/C(=N)N3C(=NC2=O)SN=C3S(=O)(=O)C(C)C)ccc1OC(=O)c1ccco1	15.9	1.2	-0.3	23.3	-11.6	.
CCOC(=O)/C(C#N)=C1/SC(CC)C(=O)N1c1ccc(Br)cc1 (configuration not stated)	-11.6	-0.2	3.7	4.5	-6.0	.
O=C1C=C(NCCN2CCOCC2)C(=O)c2cnccc21	17.8	-1.2	-100.8	95.6*	.	1.02*
CC1=NNC(=O)C1C(c1ccc(F)cc1)C(C#N)C#N (configuration not stated)	-8.0	-0.9	2.1	85.3*	13.0	16.6*
CCC1=C2CCC3C(=O)N(c4ccccc4)C(=O)C3C2[C@@]2(C)C(=NCC3CC3)OC(=O)N2C1=O (some centres not stated)	.	.	.	.	3.0	.
CC(C)(C)c1[nH]nc2c1C(c1ccco1)C(C#N)=C(N)O2 (configuration not stated)	4.7	0.0	-1.3	41.3*	6.2	2.83*
Cc1ccc(Nc2cc(C)nn2-c2nc(C)cc(=O)[nH]2)cc1	92.3	3.0	0.1	39.3*	19.9	>38
COCCN(C(=O)CCC(=O)Nc1cc(C)on1)C(C(=O)NC1CCCC1)c1ccccc1C (configuration not stated)	-5.0	2.7	3.3	0.7	12.4	.
CCOC(=O)C(N=Nc1sc(C(=O)OCC)c(C)c1C(=O)OCC)=C(C)O	.	.	.	.	-11.2	.
COc1ccc(S(=O)(=O)Nc2cccc3ccc(O)cc23)cc1	2.5	1.0	2.4	-3.7	17.7	.
COC(=O)C(Cc1ccccc1)NC(=O)C1CC1C(NC(=O)OCc1ccccc1)c1ccccc1 (configuration not stated)	.	.	.	.	-0.3	.
CCOC(=O)C1=C(c2ccccc2)NC(N)=NC1c1ccc(OCc2ccc(Cl)cc2)c(OC)c1 (configuration not stated)	100.2	-3.9	10.7	49.2*	16.8	>12
CC(C)[C@H](NC(=O)Nc1ccc(Oc2ccccc2)cc1)C(=O)O	-6.6	-4.1	-9.9	62.0*	.	>38
O=C(NC(Cc1ccc(Br)cc1)C(=O)O)OCC1c2ccccc2-c2ccccc21 (configuration not stated)	.	.	.	.	1.0	.
CC(CC(=O)Nc1cc(C)ccn1)=NNC(=O)c1ccc(C(C)(C)C)cc1	.	.	.	.	-0.1	.
COCCN(C(=O)CCl)C(C(=O)NC1CCCCC1)c1ccccc1C (configuration not stated)	0.0	0.9	3.6	46.6*	11.4	25.6*
COc1ccc(C2C=C3CN(C(=O)OC(C)(C)C)S(=O)(=O)C3CC2OC(=O)c2ccc(C(F)(F)F)cc2)cc1 (configuration not stated)	.	.	.	.	7.4	.
NC(=O)C(Cc1cc2ccccc2s1)NC(=O)C1CC2(CC(c3cccc(NC(=O)C4CCC(=O)N4)c3)=NO2)CN1C(=O)C=Cc1c(F)cccc1Cl (configuration not stated)	.	.	.	.	-2.1	.
